Assay outcomes: PubChem, The Scripps Research Institute Molecular Screening Center
FBW7 act = activators of human E3 ligase FBW7; actives 0.13% (n = 650,000); AlphaScreen FBW7–phospho-cyclin E peptide binding, activator screen; normalized activity (activation), % at 26.1 µM; Q969H0; in the data active means normalized activity above about 1.9%;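 further: purified mutant Fbw7 with reduced substrate affinity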
Target sequence (Q969H0 whole entry, looked up): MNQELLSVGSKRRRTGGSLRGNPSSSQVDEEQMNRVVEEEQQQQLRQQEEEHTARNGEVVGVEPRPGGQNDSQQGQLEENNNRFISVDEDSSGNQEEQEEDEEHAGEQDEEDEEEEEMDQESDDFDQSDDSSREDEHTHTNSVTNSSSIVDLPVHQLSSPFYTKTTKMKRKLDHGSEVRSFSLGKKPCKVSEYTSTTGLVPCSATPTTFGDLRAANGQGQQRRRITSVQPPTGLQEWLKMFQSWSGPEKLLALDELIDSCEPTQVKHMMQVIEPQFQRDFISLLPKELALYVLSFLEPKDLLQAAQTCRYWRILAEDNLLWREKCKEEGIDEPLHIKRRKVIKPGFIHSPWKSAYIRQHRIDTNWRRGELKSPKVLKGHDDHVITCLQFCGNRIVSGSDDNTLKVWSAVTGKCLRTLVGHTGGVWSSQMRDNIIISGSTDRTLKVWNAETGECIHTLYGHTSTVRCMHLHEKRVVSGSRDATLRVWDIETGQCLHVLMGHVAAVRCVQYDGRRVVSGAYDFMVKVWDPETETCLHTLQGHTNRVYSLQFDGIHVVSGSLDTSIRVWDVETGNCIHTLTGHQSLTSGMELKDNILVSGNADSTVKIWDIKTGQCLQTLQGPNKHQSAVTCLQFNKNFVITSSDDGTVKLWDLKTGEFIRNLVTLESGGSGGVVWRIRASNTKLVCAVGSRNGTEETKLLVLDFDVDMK
GPR151 activ = activators of human GPR151; Q8TDV0; PathHunter beta-arrestin GPR151 cells, luminescence; activation, % at 11.2 µM; actives 1% (n = 650,000); AID 1508602; in the data active means activation above about 4.9%
MITF primary = human MITF inhibition, primary screen; inhibition, % at 2.6 µM; actives 0.91% (n = 650,000); AlphaScreen MITF homodimerization, bead proximity signal; O75030; in the data active means inhibition above about 50%
TEAD-YAP inh = TEAD-YAP interaction inhibition. HEK-TIYL cells, TEAD-Gal4/YAP UAS-luciferase luminescence. inhibition, % at 9.12 µM. actives 1.4% (n = 640,000); in the data active means inhibition above about 32%
Of the large screens only hits and unclear results are named; the others gave an inactive call. A selection: hits, their analogues and other compounds. The true share with any hit is near 3.5%.

O=C(CN1C(=O)c2ccccc2C1=O)NCC1COc2ccccc2O1 (stereo unspecified)	none
CCOC(=O)c1c(NC(=O)CN(C)C)sc(C)c1C	none
CCCc1sc(NC(=O)c2ccc(C)cc2)c(C(=O)O)c1C	TEAD-YAP inh 52
O=C(COC(=O)c1ccccc1O)c1ccc(Br)cc1	none
CC1(C)CC1(CNCc1c(C(=O)N2CCCC2)nc2sccn12)c1ccccc1 (stereo unspecified)	none
COc1cc(Cl)cc(/C=N\NC(=O)C2COc3cc4ccccc4cc3O2)c1O (stereo unspecified)	TEAD-YAP inh 52.7
Cc1cc(NC(=O)CN2CCN(C3CCCCC3)CC2)ccc1F	none
CC1(C)CC(=O)C([C@H]2C3=C(CC(C)(C)CC3=O)Oc3ccccc32)C(=O)C1	none
Nc1c(C(=O)Nc2ccccc2)sc2nc3c(cc12)C(=O)CCC3	TEAD-YAP inh 32
CC(=O)Nc1ccc(NC(=O)C(Sc2ccccc2)c2ccccc2)cc1 (stereo unspecified)	none
O=C1CCCN1CCCNc1nc(N2CCCC2CO)nc2c1ncn2-c1ccsc1 (stereo unspecified)	TEAD-YAP inh 42
O=C(CN1C(=O)CCC1=O)Nc1nc(-c2ccc3c(c2)CCCC3)cs1	none
CCN(CC)CCNC1=C(Cl)C(=O)c2ccccc2C1=O	TEAD-YAP inh 46.3
CC(=O)N1C(C(=O)O)CSC1c1ccc(F)cc1 (stereo unspecified)	none
COCCCNC(=O)CN(Cc1ccc(Br)cc1)S(=O)(=O)c1ccccc1	none
COc1cc(CNC(=O)Cn2nc(C(F)(F)F)c(Br)c2C)cc(OC)c1	none
O=C(N/N=C/c1ccccc1[N+](=O)[O-])c1ccccc1[N+](=O)[O-]	none
Cc1ccc2nc(-c3ccc(N)cc3)sc2c1	TEAD-YAP inh 86
CC(=O)N/C(=N\c1nc(C)cc(C)n1)Nc1ccc2ccccc2c1	TEAD-YAP inh 52
Cc1ccc(NC(=O)CN2C(=O)N/C(=C/c3cccn3-c3ccc(C(=O)O)cc3)C2=O)cc1	MITF primary 78.5
CNc1ccc(Cl)cc1C(=O)c1cc(OC)c(OC)c(OC)c1	TEAD-YAP inh 54
CC1Cc2ccccc2N1C(=O)c1cnc2sccn2c1=O (stereo unspecified)	none
COc1ccccc1-c1cnc2ccc(NCc3cccs3)nn12	FBW7 act 1.9
CCNc1nc2c(c(=O)n(C)c(=O)n2C)n1Cc1cccc(C)c1	TEAD-YAP inh 44
CC(C)(C)OC(=O)N1CCCC(c2ccnc3cc(C(C)(C)C)nn23)C1 (stereo unspecified)	FBW7 act 2.1
COc1cccc(OC)c1C(=O)n1nc(C)cc1C	none
COc1cc(C(=O)N/N=C/c2ccc(O)cc2)cc(OC)c1OC	TEAD-YAP inh 57
COc1ccccc1N1CCN(C(=O)COc2ccc(Br)cc2C)CC1	TEAD-YAP inh 49
Cc1ccc2sc(-c3ccc(NC(=O)/C=C/C(=O)O)cc3)nc2c1	TEAD-YAP inh 92
C/C(=N/NC(=O)c1ccccc1N)c1ccc(Br)cc1	none
COc1c(Cl)cc(C(=O)Nc2ccccc2[N+](=O)[O-])cc1Cl	none
O=C(NNc1ncnc2c1cnn2-c1ccc(Cl)cc1)c1cccs1	TEAD-YAP inh 57
CCOc1ccc(N(/C=C2\Sc3ccccc3C2=O)C(=O)c2cccc(Cl)c2)cc1	TEAD-YAP inh 44.6
COc1ccc(C(=O)Nc2ccccc2C(=O)Nc2nc3ccccc3n2C)cc1	TEAD-YAP inh 94
CC(C)OC(=O)c1cnn2c(C(F)(F)F)cc(-c3ccc(F)cc3)nc12	none
CCC(C)Nc1ncnc2c1cnn2-c1ccc(Cl)cc1 (stereo unspecified)	TEAD-YAP inh 37
CCOC(=O)C1CCCN(C/C(O)=C(\C#N)c2nc(-c3ccccc3)cs2)C1 (stereo unspecified)	none
c1ccc2c(c1)CCN(c1nc3ncnc(Nc4ccc(N5CCOCC5)cc4)c3[nH]1)C2	TEAD-YAP inh 53.5
CC1CCC(C(C)C)C(OC(=O)c2cc([N+](=O)[O-])ccc2Cl)C1 (stereo unspecified)	FBW7 act 5.5
O=C(NC1CC1)c1ccc(-c2nc(Nc3ccccc3)c3ncn(-c4ccsc4)c3n2)cc1	FBW7 act 25
CCc1ccc(NC(=O)COC(=O)CCC2CCCC2)cc1	none
CCOC(=O)c1sc(NC(=O)CSc2nnc(CNC(=O)c3cccc(OC)c3)n2Cc2ccccc2)c(C(=O)OCC)c1C	none
COc1ccc(-c2nc(SCC(=O)Nc3ccc4ccccc4c3)n[nH]2)cc1	none
O=C(Nc1ccc(-c2cn[nH]c2)cc1OCCN1CCCC1)OCc1ccccc1	none
O=C(c1ccccc1F)N1C(=O)c2cccc3cccc1c23	none
